# Source: PubChem BioAssay (Tox21)
# A number with no mark means an inactive call. Records with an inconclusive call do not appear. Entries that show only a call come without a potency. Calls of active or inactive are those of the source. Unless noted, the call rests on the fitted dose curve.
# Tests used:
# [1] = Nuclear factor erythroid 2-related factor 2/antioxidant responsive element (Nrf2/ARE) small molecule agonists: qHTS cell viability counter screen in human keratinocytes (AID 1919968; active means well fitted curve in the direction sought with a large enough effect in the repeat runs; an effect the other way counts as inactive or inconclusive; further: nearly all actives have a fitted effect of over 55% in size; further: potency means the concentration at half of the fitted maximal effect)
# How it was run: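 Cells of the KeratinoSens line were plated at 1,500 per well and left for 5 h before compound transfer from DMSO stocks. After a 23 h incubation (37 C, 5% CO2), CellTiter-Fluor was added. Signal was taken as fluorescence intensity 1 h later.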
# [2] = biological target: Gonadotropin-releasing hormone receptor (Homo sapiens) (UniProt P30968); test: Human gonadotropin-releasing hormone receptor (GnRHR) small molecule agonists, calcium flux assay in GnRHR-HEK293 cells (AID 1920063); further: nearly all actives have a fitted effect of over 35% in size
# How it was run: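 Compounds dissolved in DMSO are pin-transferred onto dye-loaded GnRHR-HEK293 cells, which were seeded 18 h before at 37 C/5% CO2. Calcium signal is read as fluorescence intensity at 1 s intervals for 3 min.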
# [3] = biological target: KiSS-1 receptor (Homo sapiens) (UniProt Q969F8); test: Human kisspeptin (KISS1R) small molecule agonists, calcium flux assay in KISS1R-HEK293 cells (AID 1920064; active means well fitted curve in the direction sought with a large enough effect in the repeat runs; an effect the other way counts as inactive or inconclusive)
# How it was run: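 Cell line: HEK293, stable human KISS1R. Dye loading 1 h at 37 C after 18 h culture. Read: kinetic fluorescence, 480/540 nm, 3 min at 1 s intervals.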
# [4] = G protein-coupled receptor (GPCR) small molecule agonists, calcium flux assay: HEK293 wild type cell line counter screen (AID 1920065)
# How it was run: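 Tox21 10K compounds, 15 concentrations each in triplicate, pin-transferred in DMSO onto dye-loaded cells; kinetic read at 480/540 nm for 3 min, 1 s intervals.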
# [5] = p53 small molecule agonists, cell-based qHTS assay with rat liver microsomes (AID 1963578)
# How it was run: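 With rat liver microsomes and NADPH present (0.5 mg/mL final each), p53RE-bla cells are treated with compound for 16 h at 37 C. LiveBLAzer detection mixture is then applied for 2 h at room temperature in the dark.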
# [6] = p53 small molecule agonists, cell-based qHTS assay with human liver microsomes: qHTS cell viability counter screen (AID 1963579); further: nearly all actives have a fitted effect of over 45% in size
# How it was run: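 In this multiplexed counter screen, the reporter plates were subsequently treated with CellTiter-Glo so that cell viability, reflected by luminescence, could be recorded for p53RE-bla cells dosed 16 h with compounds under microsomal activation (HLM and NADPH).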
# [7] = p53 small molecule agonists, cell-based qHTS assay with rat liver microsomes: qHTS cell viability counter screen (AID 1963580); further: nearly all actives have a fitted effect of over 45% in size
# How it was run: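 Cytotoxicity counter screen: intracellular ATP read by CellTiter-Glo luminescence in the p53 reporter wells. HCT-116 p53RE-bla cells were treated for 16 h at 37 C alongside rat liver microsomes and NADPH, each 0.5 mg/mL final.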
# [8] = p53 small molecule agonists, cell-based qHTS assay: qHTS cell viability counter screen (AID 1963581); further: nearly all actives have a fitted effect of over 45% in size
# How it was run: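 ATP content measured by luminescence in HCT-116 p53RE-bla cells treated 16 h at 37 C, same wells as the reporter screen.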
# [9] = p53 small molecule agonists, cell-based qHTS assay (AID 1963582; active means well fitted activation curve with a large enough effect in the signal ratio in the repeat runs, not every such curve was filed as active; the % refers to the signal ratio)
# How it was run: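 16 h compound exposure (37 C) of p53 response element–bla cells, preceded by 5 h recovery at 37 C/5% CO2; read-out via LiveBLAzer B/G FRET substrate, 2 h RT, fluorescence intensity.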
# [10] = biological target: 5-hydroxytryptamine receptor 2A (Homo sapiens) (UniProt P28223); test: 5-hydroxytryptamine receptor 2A (HTR2A) small molecule antagonists, cell-based qHTS assay (AID 1963586); further: nearly all actives have a fitted effect of over 45% in size
# How it was run: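 CHO cells stably expressing human HTR2A were plated for 18 h at 37 C, then loaded with calcium dye for 1 h. Compounds were preincubated 5 min at room temperature before DOI (4 nM solution) was added. Kinetic fluorescence was read for 3 min.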
# [11] = biological target: 5-hydroxytryptamine receptor 2A (Homo sapiens) (UniProt P28223); test: 5-hydroxytryptamine receptor 2A (HTR2A) small molecule agonists, cell-based qHTS assay (AID 1963587); further: nearly all actives have a fitted effect of over 30% in size
# How it was run: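 Kinetic calcium-flux fluorescence (2 min, 1 sec intervals) after compound addition in agonist mode. HTR2A-CHO cells were cultured 18 h, then dye-loaded 1 h at 37 C.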
# [12] = biological target: Muscarinic acetylcholine receptor M1 (Homo sapiens) (UniProt P11229); test: Cholinergic receptor muscarinic 1 (CHRM1) small molecule antagonists, cell-based qHTS assay (AID 1963588); further: nearly all actives have a fitted effect of over 40% in size
# How it was run: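 Compounds were tested at 15 concentrations in three independent runs. Dye-loaded CHRM1-CHO cells were exposed 5 min at room temperature before stimulation by acetylcholine added at 50nM. Intracellular calcium was read kinetically on FDSS for 3 min.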
# [13] = biological target: Muscarinic acetylcholine receptor M1 (Homo sapiens) (UniProt P11229); test: Cholinergic receptor muscarinic 1 (CHRM1) small molecule agonists, cell-based qHTS assay (AID 1963589); further: nearly all actives have a fitted effect of over 35% in size
# How it was run: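 Homogeneous fluorescence calcium flux, agonist mode. Human M1-expressing CHO cells; compound dosed at 15 concentrations, three independent runs; signal sampled every 1 sec.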
# [14] = cAMP Responsive Elements (CRE) small molecule agonists, cell-based qHTS assay (AID 1963590)
# How it was run: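 HEK 293T cells stably bearing CRE-bla were plated at 2,000 cells per well and rested 18 h. Compounds, positive controls or DMSO were added for 3 h at 37 C. LiveBLAzer B/G substrate was then loaded for 2 h at room temperature.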
# [15] = biological target: Beta-2 adrenergic receptor (Homo sapiens) (UniProt P07550); test: Adrenergic beta2 receptor (ADRB2) small molecule antagonists, cell-based qHTS assay (AID 1963592); further: series mostly up to about 92 µM; nearly all actives have a fitted effect of over 50% in size
# How it was run: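 Assay format: CHO-ADRB2 cells, 18-20hr seeding at 37C/5% CO2, then compound plus 1nM isoproterenol agonist mix for 0.5hr RT. Homogeneous time-resolved fluorescence cAMP detection after 1hr, expressed as 665/615 nm ratio.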
# [16] = biological target: Beta-2 adrenergic receptor (Homo sapiens) (UniProt P07550); test: Adrenergic beta2 receptor (ADRB2) small molecule agonists, cell-based qHTS assay (AID 1963593);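 further: CHO cells stably overexpressing human ADRB2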
# How it was run: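 CHO cells stably over-expressing ADRB2 were plated overnight at 37C, then dosed with compounds plus a stimulation mix containing 100uM IBMX and 25uM Ro-20-1724 for 0.5hr at room temperature. cAMP was measured by HTRF competition, 1hr.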
# [17] = biological target: D(2) dopamine receptor (Homo sapiens) (UniProt P14416); test: Dopamine D2 receptor (DRD2) small molecule agonists, cell-based qHTS assay (AID 1963594); further: nearly all actives have a fitted effect of over 35% in size
# How it was run: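 cAMP accumulation in DRD2-HEK293 cells measured by HTRF after 1 h detection; compounds added 10 min before NKH477 (200nM […]) forskolin-analogue stimulation, 30 min at room temperature, with Ro20-1724 present at 0.1 mM final.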
# [18] = biological target: D(2) dopamine receptor (Homo sapiens) (UniProt P14416); test: Dopamine D2 receptor (DRD2) small molecule antagonists, cell-based qHTS assay (AID 1963595; active means well fitted inhibition curve with a large enough effect in the signal ratio in the repeat runs, with a control signal flat; the % refers to the signal ratio)
# How it was run: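 HEK293 cells stably expressing DRD2 were preincubated with 0.1 mM Ro20-1724, then with compound for 10 min at room temperature. Cells were stimulated with 200 nM NKH477 plus 12 nM quinpirole for 30 min, and cAMP was read by HTRF.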
# [19] = cAMP Responsive Elements (CRE) small molecule antagonists, cell-based qHTS assay (AID 1963591; active means well fitted inhibition curve with a large enough effect in the signal ratio in the repeat runs, not every such curve was filed as active; the % refers to the signal ratio)
# How it was run: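 First, CRE-bla HEK293T cells settled 18 h at 37 C. Next, compound and 0.25 uM final NKH477 were applied for 3 h. Last, LiveBLAzer B/G substrate was loaded for 2 h at room temperature.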
# [20] = p53 small molecule agonists, cell-based qHTS assay with human liver microsomes (AID 1963577);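 further: p53 response element beta-lactamase reporter cells with liver microsomes plus NADPH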
# How it was run: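 16 h, 37 C exposure of p53RE-bla cells to compounds with human liver microsomes and NADPH (0.5 mg/mL final each); detection via LiveBLAzer mixture, 2 h dark at room temperature.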
# Muscarinic acetylcholine receptor M1 (Homo sapiens), sequence (P11229 whole entry, looked up): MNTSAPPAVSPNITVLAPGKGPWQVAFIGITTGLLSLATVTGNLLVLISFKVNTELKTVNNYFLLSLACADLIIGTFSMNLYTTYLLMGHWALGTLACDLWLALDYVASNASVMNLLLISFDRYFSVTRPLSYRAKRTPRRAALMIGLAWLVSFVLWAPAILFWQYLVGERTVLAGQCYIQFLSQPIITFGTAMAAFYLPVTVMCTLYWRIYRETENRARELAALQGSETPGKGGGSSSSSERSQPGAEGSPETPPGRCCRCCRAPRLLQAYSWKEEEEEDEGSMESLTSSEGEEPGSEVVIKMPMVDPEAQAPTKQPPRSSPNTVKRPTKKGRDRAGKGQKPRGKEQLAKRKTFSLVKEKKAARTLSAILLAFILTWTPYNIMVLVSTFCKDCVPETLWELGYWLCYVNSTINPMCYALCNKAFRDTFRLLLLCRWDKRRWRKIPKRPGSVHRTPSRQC
# Beta-2 adrenergic receptor (Homo sapiens), sequence (P07550 whole entry, looked up): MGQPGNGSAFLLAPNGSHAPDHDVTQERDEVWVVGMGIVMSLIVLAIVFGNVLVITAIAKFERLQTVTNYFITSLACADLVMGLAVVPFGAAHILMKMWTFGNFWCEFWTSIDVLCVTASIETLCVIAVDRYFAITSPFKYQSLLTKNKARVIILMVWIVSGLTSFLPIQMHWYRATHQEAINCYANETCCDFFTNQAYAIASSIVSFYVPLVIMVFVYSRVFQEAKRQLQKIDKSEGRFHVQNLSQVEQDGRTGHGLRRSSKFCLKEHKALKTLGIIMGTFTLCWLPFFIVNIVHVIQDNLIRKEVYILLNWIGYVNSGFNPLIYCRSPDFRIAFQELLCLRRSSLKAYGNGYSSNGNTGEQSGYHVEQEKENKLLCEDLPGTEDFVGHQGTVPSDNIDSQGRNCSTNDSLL
# D(2) dopamine receptor (Homo sapiens), sequence (P14416 whole entry, looked up): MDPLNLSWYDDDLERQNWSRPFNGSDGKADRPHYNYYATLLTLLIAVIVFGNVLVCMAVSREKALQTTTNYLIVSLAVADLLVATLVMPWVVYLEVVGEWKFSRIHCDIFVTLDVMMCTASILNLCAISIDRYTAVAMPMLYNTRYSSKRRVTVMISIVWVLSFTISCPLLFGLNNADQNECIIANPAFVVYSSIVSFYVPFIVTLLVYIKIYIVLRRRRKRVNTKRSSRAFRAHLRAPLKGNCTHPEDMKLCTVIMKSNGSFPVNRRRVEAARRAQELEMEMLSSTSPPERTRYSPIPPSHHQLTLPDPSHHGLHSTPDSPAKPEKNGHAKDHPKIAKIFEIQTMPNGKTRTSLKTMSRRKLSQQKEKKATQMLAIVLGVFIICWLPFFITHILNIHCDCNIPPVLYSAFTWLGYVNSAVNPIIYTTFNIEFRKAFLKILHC
# 5-hydroxytryptamine receptor 2A (Homo sapiens), sequence (P28223 whole entry, looked up): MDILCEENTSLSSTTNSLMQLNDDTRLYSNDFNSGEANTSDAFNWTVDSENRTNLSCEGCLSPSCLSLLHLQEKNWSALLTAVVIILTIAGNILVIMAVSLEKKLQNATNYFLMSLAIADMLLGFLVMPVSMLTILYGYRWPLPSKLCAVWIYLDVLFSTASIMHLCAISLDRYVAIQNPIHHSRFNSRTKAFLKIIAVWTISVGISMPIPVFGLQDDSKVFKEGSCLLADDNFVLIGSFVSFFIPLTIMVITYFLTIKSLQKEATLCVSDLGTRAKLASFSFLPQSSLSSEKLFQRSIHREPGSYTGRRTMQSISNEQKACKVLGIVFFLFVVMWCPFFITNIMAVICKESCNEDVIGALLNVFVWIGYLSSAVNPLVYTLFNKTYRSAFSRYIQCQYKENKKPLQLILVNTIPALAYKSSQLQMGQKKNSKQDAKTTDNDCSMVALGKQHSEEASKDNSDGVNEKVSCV
# KiSS-1 receptor (Homo sapiens), sequence (Q969F8 whole entry, looked up): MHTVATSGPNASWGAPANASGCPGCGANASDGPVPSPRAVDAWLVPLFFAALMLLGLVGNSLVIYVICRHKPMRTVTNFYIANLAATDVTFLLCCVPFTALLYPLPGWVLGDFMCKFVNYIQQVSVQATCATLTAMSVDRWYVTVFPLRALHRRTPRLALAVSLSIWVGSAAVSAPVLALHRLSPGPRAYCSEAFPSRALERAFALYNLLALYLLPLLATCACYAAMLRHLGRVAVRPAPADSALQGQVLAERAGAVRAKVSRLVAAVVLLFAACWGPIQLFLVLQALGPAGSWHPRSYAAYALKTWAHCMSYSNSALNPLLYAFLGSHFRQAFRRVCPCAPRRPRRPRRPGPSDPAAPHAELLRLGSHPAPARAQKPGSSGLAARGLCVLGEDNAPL
# Gonadotropin-releasing hormone receptor (Homo sapiens), sequence (P30968 whole entry, looked up): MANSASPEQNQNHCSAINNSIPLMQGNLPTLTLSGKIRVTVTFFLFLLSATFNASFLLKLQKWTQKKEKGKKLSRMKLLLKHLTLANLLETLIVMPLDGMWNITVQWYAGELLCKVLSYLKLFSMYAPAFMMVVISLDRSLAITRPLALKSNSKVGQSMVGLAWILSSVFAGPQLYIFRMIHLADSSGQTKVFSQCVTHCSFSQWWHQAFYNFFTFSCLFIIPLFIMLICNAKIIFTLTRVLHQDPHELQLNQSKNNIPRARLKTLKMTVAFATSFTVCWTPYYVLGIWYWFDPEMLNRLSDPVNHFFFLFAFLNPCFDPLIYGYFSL
Structure (SMILES),Potency [1],Potency [2],Potency [3],Potency [4],Potency [5],Potency [6],Potency [7],Potency [8],Potency [9],Potency [10],Potency [11],Potency [12],Potency [13],Potency [14],Potency [15],Potency [16],Potency [17],Potency [18],Potency [19],Potency [20]
CCCCCCCCCCCCN(CCCCCCCCCCCC)CCCCCCCCCCCC,inactive,inactive,inactive,inactive,inactive,inactive,inactive,inactive,inactive,inactive,inactive,inactive,inactive,inactive,inactive,inactive,inactive,inactive,,
O=C(Nc1ccc(C(=O)O)c(O)c1)c1ccccc1,inactive,inactive,inactive,inactive,inactive,inactive,inactive,inactive,inactive,,inactive,inactive,inactive,inactive,inactive,inactive,inactive,inactive,inactive,
Cc1cc(O)c2ccccc2c1O,13.3 µM (active),inactive,inactive,inactive,,inactive,,,inactive,inactive,inactive,,inactive,,inactive,,inactive,inactive,,inactive
CC(=O)[O][Al],inactive,inactive,inactive,inactive,inactive,inactive,inactive,inactive,inactive,inactive,inactive,inactive,inactive,inactive,inactive,inactive,inactive,inactive,inactive,
Cc1ccc(O)c2ncccc12,2.66 µM (active),inactive,inactive,inactive,inactive,,,inactive,inactive,inactive,inactive,inactive,inactive,inactive,inactive,,,inactive,,inactive
CCOC(=O)CC(O)(CC(=O)OCC)C(=O)OCC,inactive,inactive,inactive,inactive,inactive,inactive,inactive,inactive,inactive,inactive,inactive,inactive,inactive,inactive,inactive,inactive,inactive,inactive,,
Cc1ccc([N+](=O)[O-])c(N)c1,inactive,inactive,inactive,inactive,,,inactive,,inactive,inactive,inactive,inactive,inactive,inactive,inactive,inactive,inactive,inactive,inactive,inactive
